# Columns and labels:
# Test in all cases: SPOT peptide array binding signal intensity (averaged, normalized) (arbitrary units (background-subtracted, floor 0; scale differs between SH3 domains)); higher = stronger binding of the SH3 domain to the peptide
# [1] = molecular target: AgAbp1
# In short: (§1)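 GST-fused SH3 domains from four yeast species were expressed in E. coli BL21(DE3), purified on glutathione Sepharose and incubated at 10 μg/ml overnight at 4°C in TBS-based blocking buffer on cellulose membranes carrying synthetic 15-mer peptides, with cysteines replaced by serines. Bound protein was detected with anti-GST antibody, an HRP anti-mouse secondary and luminol, then imaged and quantified with Genespotter. Binding signal is the normalized, background-subtracted spot intensity averaged over replicates, in arbitrary units that differ between domains.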
# [2] = molecular target: AgBbc1
# In short: as §1
# [3] = molecular target: AgBem1-D1
# In short: as §1
# [4] = molecular target: AgBzz1-D1
# In short: as §1
# [5] = molecular target: AgBzz1-D2
# In short: as §1
# [6] = molecular target: AgCyk3
# In short: as §1
# [7] = molecular target: AgFus1
# In short: as §1
# [8] = molecular target: AgHof1
# In short: as §1
# [9] = molecular target: AgHse1
# In short: as §1
# [10] = molecular target: AgLsb1
# In short: as §1
# [11] = molecular target: AgLsb4
# In short: as §1
# [12] = molecular target: AgMyo5
# In short: as §1
# [13] = molecular target: AgNbp2
# In short: as §1
# [14] = molecular target: AgRvs167
# In short: as §1
# [15] = molecular target: AgSho1
# In short: as §1
# [16] = molecular target: AgSla1-D1-D2
# In short: as §1
# [17] = molecular target: AgSla1-D3
# In short: as §1
# [18] = molecular target: CaAbp1-D1
# In short: as §1
# [19] = molecular target: CaAbp1-D2
# In short: as §1
# [20] = molecular target: CaBbc1
# In short: as §1
# [21] = molecular target: CaBem1-D1
# In short: as §1
# [22] = molecular target: CaBzz1-D1
# In short: as §1
# [23] = molecular target: CaBzz1-D2
# In short: as §1
# [24] = molecular target: CaCyk3
# In short: as §1
# [25] = molecular target: CaFus1
# In short: as §1
# [26] = molecular target: CaHof1
# In short: as §1
# [27] = molecular target: CaHse1
# In short: as §1
# [28] = molecular target: CaLsb1
# In short: as §1
# [29] = molecular target: CaLsb4
# In short: as §1
# [30] = molecular target: CaMyo5
# In short: as §1
# [31] = molecular target: CaNbp2
# In short: as §1
# [32] = molecular target: CaRvs167
# In short: as §1
# [33] = molecular target: CaRvs167-3
# In short: as §1
# [34] = molecular target: CaSho1
# In short: as §1
# [35] = molecular target: CaSla1-D1-D2
# In short: as §1
# [36] = molecular target: CaSla1-D3
# In short: as §1
# [37] = molecular target: ScAbp1
# In short: as §1
# [38] = molecular target: ScBbc1
# In short: as §1
# [39] = molecular target: ScBem1-D1
# In short: as §1
# [40] = molecular target: ScBzz1-D1
# In short: as §1
# [41] = molecular target: ScBzz1-D2
# In short: as §1
# [42] = molecular target: ScCyk3
# In short: as §1
# [43] = molecular target: ScFus1
# In short: as §1
# [44] = molecular target: ScHof1
# In short: as §1
# [45] = molecular target: ScHse1
# In short: as §1
# [46] = molecular target: ScLsb1
# In short: as §1
# [47] = molecular target: ScLsb2
# In short: as §1
# [48] = molecular target: ScLsb3
# In short: as §1
# [49] = molecular target: ScLsb4
# In short: as §1
# [50] = molecular target: ScMyo3
# In short: as §1
# [51] = molecular target: ScMyo5
# In short: as §1
# [52] = molecular target: ScNbp2
# In short: as §1
# [53] = molecular target: ScPex13
# In short: as §1
# [54] = molecular target: ScRvs167
# In short: as §1
# [55] = molecular target: ScSho1
# In short: as §1
# [56] = molecular target: ScSla1-D1-D2
# In short: as §1
# [57] = molecular target: ScSla1-D3
# In short: as §1
# [58] = molecular target: SpAbp1-D1
# In short: as §1
# [59] = molecular target: SpBbc1
# In short: as §1
# [60] = molecular target: SpBzz1-D1
# In short: as §1
# [61] = molecular target: SpBzz1-D2
# In short: as §1
# [62] = molecular target: SpCyk3
# In short: as §1
# [63] = molecular target: SpHof1
# In short: as §1
# [64] = molecular target: SpHof1-2
# In short: as §1
# [65] = molecular target: SpHof1-3
# In short: as §1
# [66] = molecular target: SpHse1
# In short: as §1
# [67] = molecular target: SpLsb1
# In short: as §1
# [68] = molecular target: SpLsb4
# In short: as §1
# [69] = molecular target: SpMyo1
# In short: as §1
# [70] = molecular target: SpNbp2
# In short: as §1
# [71] = molecular target: SpPex13
# In short: as §1
# [72] = molecular target: SpRvs167
# In short: as §1
# [73] = molecular target: SpSla1-D1-D2
# In short: as §1
# [74] = molecular target: SpSla1-D3
# In short: as §1
binder,measurement,setting,value
SSAAPPPPPRRATPE,SPOT peptide array binding signal intensity,[1],0.5
same,SPOT peptide array binding signal intensity,[2],602
same,SPOT peptide array binding signal intensity,[3],≤ 0
same,SPOT peptide array binding signal intensity,[4],122
same,SPOT peptide array binding signal intensity,[5],18
same,SPOT peptide array binding signal intensity,[6],≤ 0
same,SPOT peptide array binding signal intensity,[7],4
same,SPOT peptide array binding signal intensity,[8],0.5
same,SPOT peptide array binding signal intensity,[9],11
same,SPOT peptide array binding signal intensity,[10],355
same,SPOT peptide array binding signal intensity,[11],1120
same,SPOT peptide array binding signal intensity,[12],8
same,SPOT peptide array binding signal intensity,[13],0.5
same,SPOT peptide array binding signal intensity,[14],446
same,SPOT peptide array binding signal intensity,[15],3
same,SPOT peptide array binding signal intensity,[16],1
same,SPOT peptide array binding signal intensity,[17],12
same,SPOT peptide array binding signal intensity,[18],28.5
same,SPOT peptide array binding signal intensity,[19],23
same,SPOT peptide array binding signal intensity,[20],268
same,SPOT peptide array binding signal intensity,[21],≤ 0
same,SPOT peptide array binding signal intensity,[22],1350
same,SPOT peptide array binding signal intensity,[23],293
same,SPOT peptide array binding signal intensity,[24],≤ 0
same,SPOT peptide array binding signal intensity,[25],134
same,SPOT peptide array binding signal intensity,[26],31
same,SPOT peptide array binding signal intensity,[27],6
same,SPOT peptide array binding signal intensity,[28],0.5
same,SPOT peptide array binding signal intensity,[29],3810
same,SPOT peptide array binding signal intensity,[30],0.5
same,SPOT peptide array binding signal intensity,[31],1
same,SPOT peptide array binding signal intensity,[32],349
same,SPOT peptide array binding signal intensity,[33],0.5
same,SPOT peptide array binding signal intensity,[34],≤ 0
same,SPOT peptide array binding signal intensity,[35],1870
same,SPOT peptide array binding signal intensity,[36],0.25
same,SPOT peptide array binding signal intensity,[37],3
same,SPOT peptide array binding signal intensity,[38],0.5
same,SPOT peptide array binding signal intensity,[39],≤ 0
same,SPOT peptide array binding signal intensity,[40],24
same,SPOT peptide array binding signal intensity,[41],5
same,SPOT peptide array binding signal intensity,[42],1
same,SPOT peptide array binding signal intensity,[43],≤ 0
same,SPOT peptide array binding signal intensity,[44],7
same,SPOT peptide array binding signal intensity,[45],≤ 0
same,SPOT peptide array binding signal intensity,[46],315
same,SPOT peptide array binding signal intensity,[47],49.5
same,SPOT peptide array binding signal intensity,[48],3110
same,SPOT peptide array binding signal intensity,[49],711
same,SPOT peptide array binding signal intensity,[50],124
same,SPOT peptide array binding signal intensity,[51],83.8
same,SPOT peptide array binding signal intensity,[52],36
same,SPOT peptide array binding signal intensity,[53],300
same,SPOT peptide array binding signal intensity,[54],1890
same,SPOT peptide array binding signal intensity,[55],3
same,SPOT peptide array binding signal intensity,[56],1390
same,SPOT peptide array binding signal intensity,[57],≤ 0
same,SPOT peptide array binding signal intensity,[58],160
same,SPOT peptide array binding signal intensity,[59],≤ 0
same,SPOT peptide array binding signal intensity,[60],757
same,SPOT peptide array binding signal intensity,[61],142
same,SPOT peptide array binding signal intensity,[62],2.5
same,SPOT peptide array binding signal intensity,[63],10.2
same,SPOT peptide array binding signal intensity,[64],33.5
same,SPOT peptide array binding signal intensity,[65],366
same,SPOT peptide array binding signal intensity,[66],10.5
same,SPOT peptide array binding signal intensity,[67],101
same,SPOT peptide array binding signal intensity,[68],2800
same,SPOT peptide array binding signal intensity,[69],876
same,SPOT peptide array binding signal intensity,[70],≤ 0
same,SPOT peptide array binding signal intensity,[71],≤ 0
same,SPOT peptide array binding signal intensity,[72],1860
same,SPOT peptide array binding signal intensity,[73],62
same,SPOT peptide array binding signal intensity,[74],0.5

# — the supplement of paper PMC4466140
